The record followed here is PubChem BioAssay (NCI).

A short description of test [1]: NCI Yeast Anticancer Drug Screen. Data for the rad50 strain (AID 155).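 Further: 0% = growth of vehicle-only cultures of the same strain.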 To be noted: S. cerevisiae rad50 strain growth inhibition, stronger effect = higher value. An outline of the steps:
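Growth of the mutant yeast was measured after compound exposure and referenced to vehicle-treated cultures.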

Test [2] is described as follows: NCI Yeast Anticancer Drug Screen. Data for the mec2-1 strain (AID 157). To be noted: S. cerevisiae mec2-1 strain, stronger effect = higher value. Summed up:
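Readout is yeast growth inhibition, normalised to vehicle-treated controls, in the mec2-1 strain exposed to compound.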

Test [3] is described as follows: NCI Yeast Anticancer Drug Screen. Data for the sgs1 mgt1 strain (AID 161).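 Further: 0% = growth of cultures given vehicle only.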 To be noted: S. cerevisiae sgs1 mgt1 strain, stronger effect = higher value. An outline of the steps:
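Growth of a repair-deficient yeast mutant was monitored after compound treatment and expressed as inhibition relative to vehicle-treated cultures.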

Test [4] can be described thus: NCI Yeast Anticancer Drug Screen. Data for the cln2 rad14 strain (AID 165).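 Further: 0% = growth equal to vehicle treated cultures.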 To be noted: S. cerevisiae cln2 rad14 strain, stronger effect = higher value. Summed up:
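Relative to vehicle controls, growth inhibition of compound-treated cln2 rad14 yeast was recorded.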

Test [5] in a line: NCI Yeast Anticancer Drug Screen. Data for the bub3 strain (AID 167). Conditions: S. cerevisiae bub3 mutant strain, stronger effect = higher value. Summed up:
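Whole-cell yeast assay. The mutant strain was incubated with compounds, and growth inhibition was determined by comparison with vehicle-treated cells.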

Test [6] is described as follows: NCI Yeast Anticancer Drug Screen. Data for the mlh1 rad18 strain (AID 175). To be noted: S. cerevisiae mlh1 rad18 strain growth inhibition, stronger effect = higher value. Summed up:
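Test agents were incubated with a yeast strain of defined genotype (DNA damage repair defect). Inhibition of growth was derived by comparison with vehicle-exposed cultures.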

Setting [7] is: at 5.0 µM (retest, dose inferred, filed as 0.5).
[8] abbreviates: at 50.0 µM (retest, dose inferred, filed as 5.0).

Several values for one entry are separate records, joined by “and”; a condition that tells them apart may be missing. Equal entries are not always repeated. About 79,000 compounds went through this panel and 15% of them were active in at least one assay; those are over-represented in the sample as a whole. A structure can be active in one record and inactive in another. Activity calls are given as the source filed them. No stated cut-off is given here; in the data, active means growth inhibition above about 70%; inactive means the rest.

On to `Oc1ccccc1C=Nc1ccccc1O`, for which the growth inhibition was 22% (inactive) in test [1] (setting [7]); 32% (inactive) in test [1] (setting [8]); 59.2% (inactive) and 56.2% (inactive) in test [1] (at 50.0 µM); 8% (inactive) in test [2] (setting [7]); 22% (inactive) in test [2] (setting [8]); 36.7% (inactive) and 41.9% (inactive) in test [2] (at 50.0 µM). For the same compound, the growth inhibition is 7% (inactive) in test [3] (setting [7]); 16% (inactive) in test [3] (setting [8]); 35.5% (inactive) and 42.1% (inactive) in test [3] (at 50.0 µM); -5% (inactive) in test [4] (setting [7]); 5% (inactive) in test [4] (setting [8]); 17.2% (inactive) and 32.1% (inactive) in test [4] (at 50.0 µM). Moreover, the growth inhibition in test [5] (setting [7]) was 79% (active); in test [5] (setting [8]), 65% (inactive); in test [5] (at 50.0 µM), 54.4% (inactive) and 72.1% (active); in test [6] (setting [7]), 38% (inactive); in test [6] (setting [8]), 47% (inactive); in test [6] (at 50.0 µM), 49.8% (inactive) and 29.6% (inactive).

With `CSCCC(NS(=O)(=O)Cc1ccccc1)C(=O)NNc1ccccc1` (stereo unspecified), the growth inhibition is -4% (inactive) and 18% (inactive) in test [1] (setting [7]); 44% (inactive) and 71% (active) in test [1] (setting [8]); 72% (active) and 51.2% (inactive) in test [1] (at 50.0 µM); 0% (inactive) and 2% (inactive) in test [2] (setting [7]); 30% (inactive) and 34% (inactive) in test [2] (setting [8]); 30.7% (inactive) and 41.2% (inactive) in test [2] (at 50.0 µM). Also, the growth inhibition in test [3] (setting [7]) was -12% (inactive) and 10% (inactive); in test [3] (setting [8]), 65% (inactive) and 58% (inactive); in test [3] (at 50.0 µM) it was 55.9% (inactive) and 63.3% (inactive); in test [4] (setting [7]) it was 14% (inactive) and 5% (inactive); in test [4] (setting [8]), 44% (inactive) and 60% (inactive); in test [4] (at 50.0 µM), 56.4% (inactive) and 40.1% (inactive). For the same compound, the growth inhibition in test [5] (setting [7]) was 2% (inactive) and 16% (inactive); in test [5] (setting [8]), 42% (inactive) and 93% (active); in test [5] (at 50.0 µM), 46.6% (inactive) and 73.8% (active); in test [6] (setting [7]) it was 33% (inactive) and 18% (inactive); in test [6] (setting [8]), 79% (active) and 65% (inactive); in test [6] (at 50.0 µM), 76.9% (active) and 76.8% (active).

For `Nc1cc(Cl)c(S(=O)(=O)O)cc1Cl`, the growth inhibition in test [1] (setting [7]) was 67% (inactive); in test [1] (setting [8]) it was 98% (active); in test [1] (at 50.0 µM) it was -16.2% (inactive) and 35.6% (inactive); in test [2] (setting [7]) it was 18% (inactive); in test [2] (setting [8]) it was 98% (active); in test [2] (at 50.0 µM) it was -1.25% (inactive) and -2.55% (inactive). Also, the growth inhibition in test [3] (setting [7]) is 9% (inactive); in test [3] (setting [8]), 96% (active); in test [3] (at 50.0 µM), -1.55% (inactive) and -2.6% (inactive); in test [4] (setting [7]), -7% (inactive); in test [4] (setting [8]) it was 96% (active); in test [4] (at 50.0 µM), -14% (inactive) and 39.3% (inactive). The growth inhibition was 12% (inactive) in test [5] (setting [7]); 98% (active) in test [5] (setting [8]); -6.55% (inactive) and 1.75% (inactive) in test [5] (at 50.0 µM); 28% (inactive) in test [6] (setting [7]); 98% (active) in test [6] (setting [8]); 5.2% (inactive) and 30.6% (inactive) in test [6] (at 50.0 µM).

Regarding `COc1cc(C2C(C#N)=C(C)Nc3nc(N)nc(N)c32)cc(OC)c1OC` (stereo unspecified), the growth inhibition in test [1] (setting [7]) was -6% (inactive); in test [1] (setting [8]), 19% (inactive); in test [1] (at 50.0 µM), 24.6% (inactive); in test [2] (setting [7]), -7% (inactive); in test [2] (setting [8]) it was 13% (inactive); in test [2] (at 50.0 µM) it was 3.75% (inactive). The growth inhibition was -8% (inactive) in test [3] (setting [7]); 10% (inactive) in test [3] (setting [8]); 19.1% (inactive) in test [3] (at 50.0 µM); -6% (inactive) in test [4] (setting [7]); 9% (inactive) in test [4] (setting [8]); 81.4% (active) in test [4] (at 50.0 µM). In addition, the growth inhibition in test [5] (setting [7]) was 0% (inactive); in test [5] (setting [8]) it was 65% (inactive); in test [5] (at 50.0 µM) it was 1.2% (inactive); in test [6] (setting [7]) it was -1% (inactive); in test [6] (setting [8]), 21% (inactive); in test [6] (at 50.0 µM), 8.95% (inactive).

With `CC1(C)C(c2ccccc2)=Nc2ccccc21`, the growth inhibition was 0% (inactive) in test [1] (setting [7]); 36% (inactive) in test [1] (setting [8]); 34.1% (inactive) in test [1] (at 50.0 µM); 3% (inactive) in test [2] (setting [7]); 89% (active) in test [2] (setting [8]); 92.6% (active) in test [2] (at 50.0 µM). Moreover, the growth inhibition was -13% (inactive) in test [3] (setting [7]); 61% (inactive) in test [3] (setting [8]); 32.5% (inactive) in test [3] (at 50.0 µM); -2% (inactive) in test [4] (setting [7]); 62% (inactive) in test [4] (setting [8]); 38% (inactive) in test [4] (at 50.0 µM). In addition, the growth inhibition in test [5] (setting [7]) is 9% (inactive); in test [5] (setting [8]) it was 94% (active); in test [5] (at 50.0 µM) it was 96.7% (active); in test [6] (setting [7]) it was -5% (inactive); in test [6] (setting [8]) it was 46% (inactive); in test [6] (at 50.0 µM), 86.2% (active).

`O=C1/C(=C/c2ccc(Cl)cc2)CNC/C1=C\c1ccc(Cl)cc1`: the growth inhibition was 83% (active) and 48% (inactive) in test [1] (setting [7]); 79% (active) and 71% (active) in test [1] (setting [8]); 76.7% (active) and 86.2% (active) in test [1] (at 50.0 µM); 76% (active) and 48% (inactive) in test [2] (setting [7]); 87% (active) and 78% (active) in test [2] (setting [8]); 81.8% (active) and 89.5% (active) in test [2] (at 50.0 µM). In addition, the growth inhibition in test [3] (setting [7]) was 88% (active) and 58% (inactive); in test [3] (setting [8]) it was 88% (active) and 91% (active); in test [3] (at 50.0 µM), 87.2% (active) and 86.7% (active); in test [4] (setting [7]) it was 69% (inactive) and 44% (inactive); in test [4] (setting [8]), 85% (active) and 73% (active); in test [4] (at 50.0 µM), 83.8% (active) and 83.5% (active). The growth inhibition in test [5] (setting [7]) was 90% (active) and 46% (inactive); in test [5] (setting [8]), 85% (active) and 95% (active); in test [5] (at 50.0 µM) it was 79.9% (active) and 85.3% (active); in test [6] (setting [7]), 91% (active) and 66% (inactive); in test [6] (setting [8]), 75% (active) and 88% (active); in test [6] (at 50.0 µM), 81.2% (active) and 79.2% (active).

Turning to `CN(C)Cc1c(O)ccc2ccccc12`, the growth inhibition in test [1] (setting [7]) is 2% (inactive); in test [1] (setting [8]), 89% (active); in test [1] (at 50.0 µM), -32.9% (inactive) and 45% (inactive); in test [2] (setting [7]) it was 1% (inactive); in test [2] (setting [8]) it was 98% (active); in test [2] (at 50.0 µM) it was -33% (inactive) and 90.2% (active). In addition, the growth inhibition is 2% (inactive) in test [3] (setting [7]); 97% (active) in test [3] (setting [8]); -52.2% (inactive) and 43.4% (inactive) in test [3] (at 50.0 µM); -6% (inactive) in test [4] (setting [7]); 96% (active) in test [4] (setting [8]); -18.8% (inactive) and 85.1% (active) in test [4] (at 50.0 µM). The growth inhibition in test [5] (setting [7]) is 0% (inactive); in test [5] (setting [8]), 97% (active); in test [5] (at 50.0 µM) it was -32.4% (inactive) and 23.8% (inactive); in test [6] (setting [7]), 2% (inactive); in test [6] (setting [8]), 99% (active); in test [6] (at 50.0 µM), -32.2% (inactive) and 39.2% (inactive).
